Source: PubChem BioAssay AID1159580 (chemical genetic matrix, 2015)
Among all 5,500 compounds or so, about 2,000 (36%) were called active. Inconclusive results (about 18%) are left out. Cut-off read from the data, not from the text of the source: active = normalized growth mostly below about 0.91 (no sharp cut-off); inconclusive = no clear call, values can overlap the other calls; inactive = mostly above about 0.92. The list shows a part of the results.

Test: chemical genetic growth profiling, strain panel (AID 1159580);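 note: tested at 20 µM; growth read once vehicle control cultures reached saturation at 30 °C; 1 = growth at the plate median or of vehicle wells; lower values mean less growth of the strain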
Details: growth OD
[1] = S. cerevisiae deletion strains, locus YAL013W, strain DEP1, active compounds read low
[2] = S. cerevisiae deletion strains, locus YBR229C, strain ROT2, active compounds read low
[3] = S. cerevisiae deletion strains, locus YDL101C, strain DUN1, active compounds read low
[4] = S. cerevisiae deletion strains, locus YDR150W, strain NUM1, active compounds read low
[5] = S. cerevisiae deletion strains, locus YEL061C, strain CIN8, active compounds read low
[6] = S. cerevisiae deletion strains, locus YGR078C, strain PAC10, active compounds read low
[7] = S. cerevisiae deletion strains, locus YGR229C, strain SMI1, active compounds read low
[8] = S. cerevisiae deletion strains, locus YHR030C, strain SLT2, active compounds read low
[9] = S. cerevisiae deletion strains, locus YHR087W, strain rtc3, active compounds read low
[10] = S. cerevisiae deletion strains, locus YJR043C, strain POL32, active compounds read low
[11] = S. cerevisiae deletion strains, locus YJR075W, strain HOC1, active compounds read low
[12] = S. cerevisiae deletion strains, locus YLR039C, strain RIC1, active compounds read low
[13] = S. cerevisiae deletion strains, locus YLR058C, strain SHM2 (second series), active compounds read low
[14] = S. cerevisiae deletion strains, locus YLR085C, strain ARP6, active compounds read low
[15] = S. cerevisiae deletion strains, locus YLR262C, strain YPT6, active compounds read low
[16] = S. cerevisiae deletion strains, locus YML094W, strain GIM5, active compounds read low
[17] = S. cerevisiae deletion strains, locus YMR219W, strain ESC1, active compounds read low
[18] = S. cerevisiae deletion strains, locus YMR263W, strain SAP30, active compounds read low
[19] = S. cerevisiae deletion strains, locus YNL153C, strain GIM3, active compounds read low
[20] = S. cerevisiae deletion strains, locus YNL298W, strain CLA4 (second series), active compounds read low
[21] = S. cerevisiae deletion strains, locus YNL322C, strain KRE1, active compounds read low
[22] = S. cerevisiae deletion strains, locus YNR030W, strain Alg12, active compounds read low
[23] = S. cerevisiae deletion strains, locus YOL006C, strain TOP1, active compounds read low
[24] = S. cerevisiae deletion strains, locus YPL055C, strain LGE1, active compounds read low
[25] = S. cerevisiae deletion strains, locus YPL241C, strain CIN2, active compounds read low
[26] = S. cerevisiae deletion strains, locus YPR135W, strain CTF4, active compounds read low
[27] = S. cerevisiae strains, strain wild type, active compounds read low

Measured: normalized growth

COc1cccc(-c2nc(C#N)c(N)o2)c1
inactive: [1] 0.987 | [2] 0.996 | [3] 0.995 | [4] 0.983 | [5] 1.02 | [6] 0.996 | [8] 0.708 | [9] 1 | [10] 0.968 | [11] 0.992 | [12] 0.945 | [13] 0.99 | [14] 0.79 | [15] 0.979 | [16] 1.01 | [17] 0.989 | [18] 0.944 | [19] 0.987 | [20] 0.946 | [21] 1.01 | [22] 0.989 | [23] 0.796 | [24] 0.966 | [25] 0.953 | [26] 0.871 | [27] 0.958
active: [7] 0.938

c1cc2c(cc1N=C1SCC3CCCCN13)OCO2 (configuration not stated)
inactive: [1] 1 | [2] 1.01 | [3] 1.02 | [4] 1.05 | [5] 0.991 | [6] 1.01 | [7] 0.997 | [8] 1.05 | [9] 0.995 | [10] 1.03 | [11] 1.03 | [12] 0.983 | [13] 1 | [14] 0.932 | [15] 1.12 | [16] 0.973 | [17] 1 | [18] 1.01 | [19] 1.02 | [20] 0.974 | [21] 1 | [22] 1 | [24] 0.996 | [25] 0.953 | [26] 1.05 | [27] 1

NC(=S)COc1ccccc1Cl
inactive: [1] 0.998 | [2] 0.985 | S. cerevisiae deletion strains, locus YCL061C, strain MRC1, active compounds read low 1 | [3] 1 | S. cerevisiae deletion strains, locus YDL134C, strain PPH21, active compounds read low 0.981 | [4] 0.998 | [5] 0.931 | [6] 1.03 | [8] 0.794 | [9] 1.04 | S. cerevisiae deletion strains, locus YJL187C, strain SWE1, active compounds read low 0.983 | [10] 0.994 | [11] 1.01 | S. cerevisiae deletion strains, locus YKL190W, strain CNB1, active compounds read low 0.968 | [12] 0.796 | [13] 0.982 | [15] 0.887 | [16] 0.947 | [17] 0.982 | [18] 1.01 | [19] 0.971 | [21] 0.994 | [22] 0.95 | [24] 1.04 | [25] 0.891 | [26] 0.801
active: [14] 0.624 | [20] 0.799 | [23] 0.294
